Assay outcomes from PubChem.
GLS inh: inhibitors of human glutaminase (GLS) | O94925 | GLS enzymatic activity, qHTS titration | Potency, µM (titrated, usually from 45.5 µM), for inactives: at the highest dose activity change, negative = inhibition, hits mostly inhibitors | 0.21% of 410,000 active; further: on the % scale 0 is the no-effect control and ±100 the full control effect
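Assay buffer: 45 mM KH2PO4 pH 8.2, 0.02% Tween-20. hKGA acts on L-glutamine (1 mM solution added); product glutamate is reported by an oxidase/peroxidase Amplex Red coupling, with fluorescence taken at baseline and 30 min.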
JMJD2A Tudor inh: inhibitors of human JMJD2A Tudor domain | O75164 | AlphaScreen JMJD2A-Tudor / H3K4me3 peptide binding | Potency, µM (highest dose often 114 µM), inactives show at the highest dose activity change, negative = inhibition, hits mostly inhibitors | 4.4% of 390,000 active | AID 504339; further: on the % scale 0 is the no-effect control and ±100 the full control effect; nearly all actives have a fitted effect of over 50% in size
BAZ2B block: inhibitors of human BAZ2B bromodomain. AlphaScreen BAZ2B-H3K14Ac peptide displacement. 4.4% of 360,000 active. AID 504333. Potency, µM (top dose mostly 114 µM), inactives show at the top dose activity change, negative = inhibition, hits mostly inhibitors; further: on the % scale 0 is the no-effect control and ±100 the full control effect; nearly all actives have a fitted effect of over 60% in size
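Multi-concentration screen (max 110 uM) measuring displacement of acetylated histone H3 peptide from BAZ2B by AlphaScreen, using 50 nM protein, 50 nM peptide and 10 ug/mL streptavidin donor plus Ni-chelate acceptor beads.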
G9a inh: inhibitors of human histone lysine methyltransferase G9a; Q96KQ7; 8.8% of 350,000 active; Potency, µM (highest dose often 102 µM), for the others: top-dose activity, negative = inhibition, usual class: inhibitors; G9a H3K9 monomethylation, AlphaScreen, 2 h; AID 504332; further: on the % scale 0 is the no-effect control and ±100 the full control effect; nearly all actives have a fitted effect of over 75% in size
Target sequence (Q96KQ7 913-1193 limits assumed): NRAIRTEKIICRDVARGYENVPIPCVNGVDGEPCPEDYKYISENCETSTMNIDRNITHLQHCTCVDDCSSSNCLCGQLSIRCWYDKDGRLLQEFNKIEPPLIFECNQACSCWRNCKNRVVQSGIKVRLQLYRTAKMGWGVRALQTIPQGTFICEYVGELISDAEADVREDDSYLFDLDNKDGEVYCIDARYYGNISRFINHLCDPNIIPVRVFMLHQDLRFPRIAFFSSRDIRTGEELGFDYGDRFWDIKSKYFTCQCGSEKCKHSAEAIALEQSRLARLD
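Chemiluminescent proximity detection of H3K9 monomethylation, read after 10 min bead incubation in the dark. Reaction: 20 nM G9a, 500 nM biotin-H3K9 peptide, 20 uM SAM cofactor, 2 h, room temperature, following 15 min enzyme-compound preincubation.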
HP1b binding inh: blocks HP1-beta chromodomain binding to methylated histone tails; AID 540317; P83916; Potency, µM (top dose mostly 114 µM), for the others: at the top dose activity change, negative = inhibition, hits mostly inhibitors; AlphaScreen HP1-beta / biotin-H3K9me3 peptide binding; 0.56% of 390,000 active; further: nearly all actives have a fitted effect of over 70% in size
Target sequence (P83916 whole entry, looked up): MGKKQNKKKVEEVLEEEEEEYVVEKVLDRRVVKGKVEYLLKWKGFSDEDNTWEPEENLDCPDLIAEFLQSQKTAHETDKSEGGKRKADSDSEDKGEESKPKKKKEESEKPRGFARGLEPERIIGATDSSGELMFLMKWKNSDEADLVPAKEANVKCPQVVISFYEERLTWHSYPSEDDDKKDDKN
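AlphaScreen: HP1-beta (50 nM) preformed 30 min with biotin-H3(1-18)K9me3 peptide (50 nM) in PBS pH 7.4, 0.01% Tween-20. Compound added for 30 min at RT, then streptavidin donor/nickel chelate acceptor beads (10 ug/mL) for 30 min.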
* hit, by the source's call; ? = inconclusive; / = not tested or not shown; [ ] = dose if it differs, or a comment. This is a sample that favours compounds with a hit; in the whole collection about 10% have one here. The call rests on the fitted dose curve; in most records, active means well fitted curve in the direction sought with a large enough effect; inconclusive means small, poorly fitted or top-dose-only effect, or another doubt; inactive means no such curve, though single readings can be large; an effect the other way counts as inactive or inconclusive. Potency means the concentration at half of the fitted maximal effect.

SMILES	GLS inh	JMJD2A Tudor inh	BAZ2B block	G9a inh	HP1b binding inh
COc1ccc(N2CCN(CC(=O)Nc3ncc(C)s3)CC2)cc1	31%	-30%	-12%	14%[2.33 µM]	0%
CCNC(=O)N(C)C[C@H]1N[C@@](C)(C(=O)OC)[C@H]2C(=O)N(C)C(=O)[C@@H]12	5%	89µM*	/	/	27%
CC1=C(C(=O)Nc2ccccc2)C(c2ccncc2)n2nc(SCc3ccccc3)nc2N1 (centres undefined)	1%	-10%	?	-4%[59 µM]	23%
CCCOc1ccc(C(=O)CCCC(=O)c2ccc(OCCC)cc2)cc1	-1%	12%	44%	/	48%
Cc1cccc(N2C(=O)CC(Cn3nc(C)cc3C)C2=O)c1 (centres undefined)	-6%	-9%	-18%	15%	36%
COc1ccc(NC(=S)N(C(C)C)C2CCN(C(C)C)CC2)cc1Cl	/	/	-1%	45µM*	/
COCCNC(=O)C1(C)CCCN(C(=O)c2cc(OC)c(OC)c(OC)c2)C1 (centres undefined)	34%	/	/	/	/
CCCC(C(=O)Nc1ccc2c(C)cc(=O)oc2c1)c1ccccc1 (centres undefined)	-3%	-24%	56µM*	22µM*	13%
C[C@@H]1NC(=O)c2cc([N+](=O)[O-])cc(I)c2OCC[C@@H](C(N)=O)NC(=O)[C@H](CCCCN)NC1=O	-5%	-6%	22%	45µM*	34%
O=C(N/C=C/c1ccco1)Nc1cccc(Cl)c1	2%	?	?	50µM*	6%
CCC(=O)N(C)/C=C1\Sc2ccccc2C1=O	15%	-21%[11.4 µM]	56µM*	?	32%
CN(C)c1ccc(C(c2nnnn2C(C)(C)C)N2CCN(C(=O)c3ccco3)CC2)cc1 (centres undefined)	26%	-28%	-30%	10µM*	-16%
CC(=O)N1CCN(c2ccccc2NC(=O)COc2ccc(Br)cc2)CC1	-3%	-15%	-6%	-13%[12.7 µM]	24%
CN(C)c1ccc(N=Cc2nc(-c3ccccc3)oc2O)cc1	7%	-28%	-10%	-11%[0.0925 µM]	4%
CCOc1ccccc1NC(=O)c1c(NCc2ccc(C)o2)sc2c1CCC(C)C2 (centres undefined)	12%	-7%	2%	-45%[59 µM]	37%
Cc1ccc(Oc2ccc(NC(=O)CSc3n[nH]c(N)n3)cc2)cc1	18%	-20%	-19%	?	13%
Nc1cc(=O)[nH]c(SCC(=O)Nc2cccc(Cl)c2Cl)n1	0%	-13%	-1%	-24%	29%
N#CC1=C(N)SC(N)=C(C#N)C1c1ccc(C(F)(F)F)cc1	/	/	-31%	2.5µM*	/
Clc1ccc(OCCn2cnc(Cl)c2Cl)cc1	0%	-31%	?	50µM*	?
CCC(C)NC(=O)c1ccccc1NC(=O)CN1C(=O)c2cccc3cccc1c23 (centres undefined)	1%	22%	5%	26%[59 µM]	66%
O=C(OCC(=O)N1CCCCC1)c1cccc(NS(=O)(=O)c2ccccc2)c1	6%	-13%	-37%	-40%	11%
CCN(CC)CCNC(C(=O)Nc1cc(C(F)(F)F)ccc1Cl)c1ccccc1 (centres undefined)	1%	-8%	?	10µM*	32%
O=C(C(=O)N1CCCc2ccccc21)N1CCCc2ccccc21	-1%	-6%	-1%	12%[59 µM]	19%
CC1=C(C(=O)N2CCOCC2)CC(CC(=O)NCCCCc2ccccc2)C(=O)N1CCC1=CCCCC1 (centres undefined)	0%	/	/	/	/
CCN1/C(=C2\C(=O)N(C)C(=S)N2C)C=Cc2cc(C)ccc21	45%	50µM*	45µM*	10µM*	-66%
SMILES	GLS inh	JMJD2A Tudor inh	BAZ2B block	G9a inh	HP1b binding inh
CCOc1ccccc1Oc1coc2cc(OCC(=O)O)ccc2c1=O	-12%	-15%	-32%	14µM*	-21%
CC(C)CC(NC(=O)/C(=C\c1ccco1)NC(=O)c1ccco1)C(=O)O (centres undefined)	-18%	2%	-28%	32µM*	51%
CC(C)CN(CC(C)C)CC(O)COc1ccc([N+](=O)[O-])cc1 (centres undefined)	16%	-15%	1%	43%[59 µM]	40%
Cc1ccc(C)c(S(=O)(=O)ON2C(=O)c3ccccc3C2=O)c1	26%	?	-6%	7.9µM*	32µM*
CCOC(=O)c1c(-c2ccc(F)cc2)csc1NC(=O)C1CC=CCC1C(=O)O (centres undefined)	-10%	-25%	-31%	16µM*	?
CCOc1cc(CNCc2cccnc2)cc(Br)c1OCC(N)=O	124%	-3%	-14%	-14%	29%
CC1CCCN(CCOc2ccc(Br)cc2)C1 (centres undefined)	-21%	20µM*	?	10µM*	-37%
O=C(c1ccc(Br)c(S(=O)(=O)N2CCCCC2)c1)N1CCCCC1	-1%	-15%	-1%	43%	18%
COc1cc(/C=C(\CC(=O)O)c2nc3ccccc3s2)cc(OC)c1O	?	16µM*	-26%	14µM*	12%
COc1cc2c(cc1OC)CN(C(=O)c1ccc(Br)o1)CC2	20%	-13%	-21%	50µM*	16%
Cc1cccc(C)c1N/C=C/c1onc(C)c1[N+](=O)[O-]	12%	-11%	5%	2%[59 µM]	13%
O=C(Nc1ccc(Cl)cc1F)C1CC1c1ccccc1 (centres undefined)	-2%	-8%	8%	/	22%
NC(=O)c1sc2nc(N3CCCCC3)c3c(c2c1N)CCCC3	3%	-13%	?	35µM*	29%
COc1cc(NC(=O)c2c(C)nn(-c3ccc(F)cc3)c2-n2cccc2)cc(OC)c1	-3%	6%	-12%	-4%[59 µM]	35%
CC[C@]12c3[nH]c4ccc(OC)cc4c3CCN1C(=O)C(CC(=O)NC(C)(C)C)C[C@@H]2C(=O)N1CCN(C(=O)c2ccco2)CC1 (some centres undefined)	6%	-14%	/	/	22%
COC(=O)C1=CO[C@@H](C)[C@H]2CN3CCc4c([nH]c5ccccc45)[C@@H]3C[C@H]12	11%	-29%	?	-42%[59 µM]	5%
COc1ccc(-c2[nH]c(-c3ccc(C(=O)O)cc3)nc2-c2ccccc2)cc1	-2%	?	79µM*	79µM*	19%
Cc1ccc(C(=O)N/C(=C/c2ccco2)C(=O)NCc2ccco2)cc1	85%	-23%	-16%	45µM*	3%
O=[N+]([O-])c1ccc(O)c(/C=N/Nc2ncnc3c2cnn3-c2ccccc2)c1	11%	79µM*	?	3%	-10%
O=C(NCc1nc2ccccc2[nH]1)c1ccc(Cl)c(S(=O)(=O)N2CCCC2)c1	-13%	-29%	-21%	35µM*	18%
CC(C)(C)c1ccccc1OCCOCCN1CCCCCC1	?	-13%	-38%	-43%	16%
CN(C)/N=C/C=C1\CC/C(=C\c2ccc(Br)cc2)C1=O	-1%	-30%	?	50µM*	-8%
O=C(O)Cc1csc(NC(=O)CSc2cccc(C(=O)O)n2)n1	1%	89µM*	-39%	/	-18%
CCOc1cc(CNc2ccc(O)cc2)cc(Br)c1OCc1ccccc1	37%	40µM*	?	?	?
CN(Cc1ncc[nH]1)Cc1cn(-c2ccccc2)nc1-c1ccc2c(c1)OCO2	4%	-29%	?	?	5%
